Measurements reported in the supplement of paper PMC13380429.

System: Vero E6 infected with SARS-CoV-2
Assay: inhibition of SARS-CoV-2 cytopathic effect; higher = more antiviral protection, active = above 15
Conditions: 48 h

Measured: inhibition of SARS-CoV-2 cytopathic effect

Cc1ncc(CSSCc2cnc(C)c(O)c2CO)c(CO)c1O [pyritinol]
inactive: 1 nM -0.56% | 8.33 nM 1.16% | 100 nM 2.92% | 833.33 nM 1.42% | 10000 nM 0.94%

O=C(Nc1ccncc1)c1cc([N+](=O)[O-])ccc1Cl
inactive: 1 nM -0.14% | 8.33 nM 1.74% | 100 nM -1.69% | 833.33 nM -1.5% | 10000 nM 14.7%

CC(C)Cc1ccc(C(C)C(=O)NO)cc1 (stereo not given) [ibuproxam]
inactive: 1 nM 1.38% | 8.33 nM 1.54% | 100 nM 0.99% | 833.33 nM 2.87% | 10000 nM 1.73%

CC1=C(C(=O)OC(C)C)C(c2cccc([N+](=O)[O-])c2)C(C(=O)OC2CN(C(c3ccccc3)c3ccccc3)C2)=C(N)N1 (stereo not given) [azelnidipine]
inactive: 1 nM 3.44% | 8.33 nM 1.14% | 100 nM -0.26% | 833.33 nM 0.91% | 10000 nM -6.87%
